Test results: PubChem BioAssay AID743314 (Broad Institute, 2014)
Potency and affinity values are given separately. Results filed as inconclusive are left out.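 How the source made its calls: active means fitted half-maximal concentration no higher than twice the top tested dose, in every repeat run; inconclusive means repeat runs disagree, poor fit, or flat partial inhibition; inactive means the rest.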

biological target: Endoplasmic reticulum aminopeptidase 1 (Homo sapiens) (UniProt Q9NZ08); test: ERAP1 aminopeptidase inhibitors, dose response, biochemical, cherry-pick, set 2, plate reader (AID 743314); details: Recombinant ERAP1, Leu-AMC fluorescence, 60 min; series mostly up to 11 µM; activity change, negative = inhibition: at the top concentration;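 further: 0% = neutral control wells and -100% = L-leucinethiol positive control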
Sequence (Q9NZ08 whole entry, looked up): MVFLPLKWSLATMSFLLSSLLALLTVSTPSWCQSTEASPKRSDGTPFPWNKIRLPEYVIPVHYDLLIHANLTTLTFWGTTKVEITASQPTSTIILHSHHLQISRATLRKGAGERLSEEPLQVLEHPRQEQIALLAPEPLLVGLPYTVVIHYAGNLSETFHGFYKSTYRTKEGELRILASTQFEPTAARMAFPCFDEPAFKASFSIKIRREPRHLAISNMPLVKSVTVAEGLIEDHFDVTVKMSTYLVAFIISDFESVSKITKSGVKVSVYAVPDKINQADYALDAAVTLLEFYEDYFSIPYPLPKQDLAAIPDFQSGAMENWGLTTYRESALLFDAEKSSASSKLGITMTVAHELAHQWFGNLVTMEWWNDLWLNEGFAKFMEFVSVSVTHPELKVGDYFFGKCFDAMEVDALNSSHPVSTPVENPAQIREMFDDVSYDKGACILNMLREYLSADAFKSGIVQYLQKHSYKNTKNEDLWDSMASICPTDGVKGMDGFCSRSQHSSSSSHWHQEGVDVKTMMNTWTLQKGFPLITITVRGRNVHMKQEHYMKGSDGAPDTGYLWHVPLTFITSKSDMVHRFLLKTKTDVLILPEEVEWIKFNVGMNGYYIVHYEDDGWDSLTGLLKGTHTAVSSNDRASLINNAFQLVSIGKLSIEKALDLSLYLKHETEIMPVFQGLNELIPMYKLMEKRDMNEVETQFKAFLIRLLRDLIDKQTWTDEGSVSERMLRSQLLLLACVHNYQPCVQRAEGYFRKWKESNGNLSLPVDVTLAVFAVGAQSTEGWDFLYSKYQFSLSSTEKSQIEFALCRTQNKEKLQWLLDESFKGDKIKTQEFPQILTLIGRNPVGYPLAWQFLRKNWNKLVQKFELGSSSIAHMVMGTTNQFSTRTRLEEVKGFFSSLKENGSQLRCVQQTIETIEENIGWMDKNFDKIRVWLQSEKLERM

Activity change, negative = inhibition, inactive:
Cc1ccc(C)c(NC(=O)C2CC(O)CN2C(=O)Oc2ccccc2)c1 (stereo not drawn) -1.41%, C/C=C/c1ccc([C@H]2[C@@H](CO)N(C(=O)CC)[C@@H]2CNCC2CCCCC2)cc1 38.1%, Cc1noc(C)c1NC(=O)N(C)C[C@H]1Oc2c(NC(=O)Nc3ccc(F)cc3)cccc2C(=O)N([C@H](C)CO)C[C@@H]1C 44.6%, C[C@@H]1CN([C@@H](C)CO)C(=O)c2cc(NC(=O)CCN3CCOCC3)ccc2O[C@@H]1CN(C)S(=O)(=O)c1ccccc1 15.8%, COc1ccc(NC(=O)Nc2cccc3c2O[C@H](CN(C)Cc2ccc(C(=O)O)cc2)[C@H](C)CN([C@H](C)CO)C3=O)cc1 49.6%, C[C@@H]1CCCCO[C@H](CN(C)S(=O)(=O)c2ccccc2)[C@H](C)CN([C@H](C)CO)C(=O)c2cc(NS(=O)(=O)c3ccc(Cl)cc3)ccc2O1 22%, COc1ccc2c3c([nH]c2c1)[C@@H](CO)N(Cc1cc(F)ccc1F)CC31CN(C(=O)CN(C)C)C1 35.7%, Cc1cccc(C)c1NC(=O)CSc1nnc(NC(=O)c2ccccc2C(=O)O)s1 17.8%, COc1ccc(CN(C)C[C@H]2Oc3c(NC(=O)NC4CCCCC4)cccc3C(=O)N([C@@H](C)CO)C[C@H]2C)cc1 27.1%, O=C(NCc1ccccc1Cl)c1cc(=O)[nH]c2ccccc12 -10.3%, O=C(CC1CC1)N1[C@H](CO)[C@H](c2ccccc2)C12CN(Cc1cc(F)ccc1F)C2 11.5%, CC(C)NC(=O)C1C(c2ccc(C(F)(F)F)cc2)=Nc2ccccc2N1C(=O)c1ccco1 (stereo not drawn) 4.24%, CC(C)C(NC(=O)CCNC(=O)c1ccc([N+](=O)[O-])cc1)c1nc2ccccc2[nH]1 (stereo not drawn) 1.84%, O=C(CSc1nc2ccccc2c(=O)n1-c1ccccc1)NCC1CCCO1 (stereo not drawn) -4.58%, CC(C)[C@H](NC(N)=O)C(=O)NNC(=O)COc1cccc(C(F)(F)F)c1 -4.59%, CCCC#Cc1ccc2c(c1)O[C@H](CN(C)Cc1ccncc1)[C@@H](C)CN([C@H](C)CO)S2(=O)=O 14.5%, O=C(C[C@@H]1C=C[C@H](NC(=O)Nc2cccc(F)c2)[C@H](CO)O1)NCC1CCCCC1 59.7% [at 12 µM], Cn1c(=O)[nH]c(=O)c2c1[nH]c(=S)n2Cc1ccccc1 -25%, CCc1cccc(C)c1NC(=O)c1cc(=O)[nH]c2ccc(S(=O)(=O)N3CCOCC3)cc12 2.94%, Cc1noc(C)c1NC(=O)N(C)C[C@H]1Oc2c(NC(=O)Nc3ccc(F)cc3)cccc2C(=O)N([C@H](C)CO)C[C@H]1C 9.59%, COc1cc2cc(C(=O)N3CCN(Cc4ccc5c(c4)OCO5)CC3)c(=O)oc2cc1OC 52.3% [at 5.6 µM], COc1ccc(C2=NN(c3ccc(C(=O)O)cc3)C(c3ccc(OC)c(OC)c3)C2)cc1 (stereo not drawn) 364%, CC1CN(Cc2cc(=O)oc3cc(O)c(Cl)cc23)CC(C)O1 (stereo not drawn) 86.2% [at 5.6 µM], C[C@H]1CN([C@@H](C)CO)C(=O)c2cccc(NC(=O)Nc3ccc(C(F)(F)F)cc3)c2O[C@H]1CN(C)C 32.4%, C[C@H](CO)N1C[C@H](C)[C@H](CN(C)Cc2ccc(C(=O)O)cc2)Oc2c(NC(=O)Nc3ccccc3)cccc2C1=O 59.2%, O=C(COC(=O)c1ccc(CO)cc1)Nc1ccc2ccccc2c1 1.79%, N#Cc1ccccc1OCC(=O)OCC(=O)c1ccc2c(c1)NC(=O)CO2 -8.39%, Cn1cnc(Sc2ncnc3nc[nH]c23)c1[N+](=O)[O-] -15.1%, Cc1ccc(SC(C)C(=O)NCc2ccncc2)cc1 (stereo not drawn) 3.37%, Cc1oc2c(c(C)cc3oc(=O)c(CC(=O)N[C@H](C(=O)O)C(C)C)c(C)c32)c1C -10.3%, O=S(=O)(Nc1cccc(-c2cn3c(n2)SCC3)c1)c1ccccc1F -32.8% [at 5.6 µM], C[C@@H]1CN([C@H](C)CO)C(=O)c2cccc(NC(=O)Nc3ccc(C(F)(F)F)cc3)c2O[C@H]1CN(C)C 38.7% [at 10 µM], COc1ccc(CN(C)C(=O)CCCNC(=O)c2ccc(Cl)cc2)cc1 -4.67%, CCCCCn1c(=NC(=O)c2ccco2)c(C(=O)OCC)cc2c(=O)n3ccccc3nc21 -30.4%, CNc1cncc(-c2cccc(C(=O)N(C)C)c2)n1 -17.7%, C[C@H](CO)N1C[C@H](C)[C@@H](CN(C)Cc2ccc(C(=O)O)cc2)OCCCC[C@H](C)Oc2ccc(NC(=O)Nc3ccccc3)cc2C1=O 58.9%, C[C@@H]1CN([C@H](C)CO)C(=O)Cc2cc(NC(=O)Nc3cccc4ccccc34)ccc2O[C@H]1CN(C)Cc1ccc(C(=O)O)cc1 18.3%, Cc1ccc(S(=O)(=O)N(C)C[C@@H]2Oc3ccc(NC(=O)c4ccncc4)cc3C(=O)N([C@H](C)CO)C[C@H]2C)cc1 22.3% [at 10 µM]
